High-throughput results (PubChem)
Most compounds without a hit are left out; they make up all but 4.3% or so of the library.
NR3A LBD binder: binders of NR3A ligand-binding domain, primary screen, biophysical, differential scanning fluorimetry, uHTS. Glutamate receptor ionotropic, NMDA 3A (GRIN3A) ligand-binding domain. NR3A LBD differential scanning fluorimetry, Tm shift; 0% = protein alone, 100% = glycine-bound protein. Tm shift relative to glycine control, % at 25 µM. 340,000 tested, 2.5% active. AID 1259313, 2017;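 active = melting temperature shift of at least 10% of the positive control shift, at one fixed dose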
ADAM10 inh: human ADAM10 inhibitors, primary screen, biochemical, QFRET, HTS. inhibition, % at 7 µM. 370,000 tested, 0.62% active. recombinant ADAM10, EDANS/DABCYL FRET peptide cleavage, 3 h. AID 720582, 2013;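 active = inhibition above a per-campaign cutoff equal to the mean of compounds falling between control-based bounds plus 3 SD, cut at about 20% in these data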
HGIII-sPLA2 inh: human group III sPLA2 inhibitors, primary screen, biochemical, QFRET, BODIPY PC-A2 liposome substrate; Group 3 secretory phospholipase A2 (Homo sapiens), Q9NZ20; QFRET BODIPY PC-A2 liposome hydrolysis, fluorescence; inhibition, % at 12.2 µM; 370,000 tested, 0.56% active; AID 743126, 2013;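 active = inhibition above mean plus 3 SD of compounds lying within the high and low control bounds, cut at about 19% in these data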
FAS TE block: FAS thioesterase domain inhibitors, primary screen, biochemical, fluorescence intensity, uHTS. Fatty acid synthase (Homo sapiens), P49327. recombinant FAS-TE, OMFH fluorogenic substrate, fluorescence endpoint. inhibition, % at 15 µM. 360,000 tested, 0.67% active;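 active = compounds whose normalised, plate-corrected inhibition of enzyme fluorescence in the single-dose primary screen is 50% or more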
Target sequence (P49327 whole entry, looked up, the tested form may be a part): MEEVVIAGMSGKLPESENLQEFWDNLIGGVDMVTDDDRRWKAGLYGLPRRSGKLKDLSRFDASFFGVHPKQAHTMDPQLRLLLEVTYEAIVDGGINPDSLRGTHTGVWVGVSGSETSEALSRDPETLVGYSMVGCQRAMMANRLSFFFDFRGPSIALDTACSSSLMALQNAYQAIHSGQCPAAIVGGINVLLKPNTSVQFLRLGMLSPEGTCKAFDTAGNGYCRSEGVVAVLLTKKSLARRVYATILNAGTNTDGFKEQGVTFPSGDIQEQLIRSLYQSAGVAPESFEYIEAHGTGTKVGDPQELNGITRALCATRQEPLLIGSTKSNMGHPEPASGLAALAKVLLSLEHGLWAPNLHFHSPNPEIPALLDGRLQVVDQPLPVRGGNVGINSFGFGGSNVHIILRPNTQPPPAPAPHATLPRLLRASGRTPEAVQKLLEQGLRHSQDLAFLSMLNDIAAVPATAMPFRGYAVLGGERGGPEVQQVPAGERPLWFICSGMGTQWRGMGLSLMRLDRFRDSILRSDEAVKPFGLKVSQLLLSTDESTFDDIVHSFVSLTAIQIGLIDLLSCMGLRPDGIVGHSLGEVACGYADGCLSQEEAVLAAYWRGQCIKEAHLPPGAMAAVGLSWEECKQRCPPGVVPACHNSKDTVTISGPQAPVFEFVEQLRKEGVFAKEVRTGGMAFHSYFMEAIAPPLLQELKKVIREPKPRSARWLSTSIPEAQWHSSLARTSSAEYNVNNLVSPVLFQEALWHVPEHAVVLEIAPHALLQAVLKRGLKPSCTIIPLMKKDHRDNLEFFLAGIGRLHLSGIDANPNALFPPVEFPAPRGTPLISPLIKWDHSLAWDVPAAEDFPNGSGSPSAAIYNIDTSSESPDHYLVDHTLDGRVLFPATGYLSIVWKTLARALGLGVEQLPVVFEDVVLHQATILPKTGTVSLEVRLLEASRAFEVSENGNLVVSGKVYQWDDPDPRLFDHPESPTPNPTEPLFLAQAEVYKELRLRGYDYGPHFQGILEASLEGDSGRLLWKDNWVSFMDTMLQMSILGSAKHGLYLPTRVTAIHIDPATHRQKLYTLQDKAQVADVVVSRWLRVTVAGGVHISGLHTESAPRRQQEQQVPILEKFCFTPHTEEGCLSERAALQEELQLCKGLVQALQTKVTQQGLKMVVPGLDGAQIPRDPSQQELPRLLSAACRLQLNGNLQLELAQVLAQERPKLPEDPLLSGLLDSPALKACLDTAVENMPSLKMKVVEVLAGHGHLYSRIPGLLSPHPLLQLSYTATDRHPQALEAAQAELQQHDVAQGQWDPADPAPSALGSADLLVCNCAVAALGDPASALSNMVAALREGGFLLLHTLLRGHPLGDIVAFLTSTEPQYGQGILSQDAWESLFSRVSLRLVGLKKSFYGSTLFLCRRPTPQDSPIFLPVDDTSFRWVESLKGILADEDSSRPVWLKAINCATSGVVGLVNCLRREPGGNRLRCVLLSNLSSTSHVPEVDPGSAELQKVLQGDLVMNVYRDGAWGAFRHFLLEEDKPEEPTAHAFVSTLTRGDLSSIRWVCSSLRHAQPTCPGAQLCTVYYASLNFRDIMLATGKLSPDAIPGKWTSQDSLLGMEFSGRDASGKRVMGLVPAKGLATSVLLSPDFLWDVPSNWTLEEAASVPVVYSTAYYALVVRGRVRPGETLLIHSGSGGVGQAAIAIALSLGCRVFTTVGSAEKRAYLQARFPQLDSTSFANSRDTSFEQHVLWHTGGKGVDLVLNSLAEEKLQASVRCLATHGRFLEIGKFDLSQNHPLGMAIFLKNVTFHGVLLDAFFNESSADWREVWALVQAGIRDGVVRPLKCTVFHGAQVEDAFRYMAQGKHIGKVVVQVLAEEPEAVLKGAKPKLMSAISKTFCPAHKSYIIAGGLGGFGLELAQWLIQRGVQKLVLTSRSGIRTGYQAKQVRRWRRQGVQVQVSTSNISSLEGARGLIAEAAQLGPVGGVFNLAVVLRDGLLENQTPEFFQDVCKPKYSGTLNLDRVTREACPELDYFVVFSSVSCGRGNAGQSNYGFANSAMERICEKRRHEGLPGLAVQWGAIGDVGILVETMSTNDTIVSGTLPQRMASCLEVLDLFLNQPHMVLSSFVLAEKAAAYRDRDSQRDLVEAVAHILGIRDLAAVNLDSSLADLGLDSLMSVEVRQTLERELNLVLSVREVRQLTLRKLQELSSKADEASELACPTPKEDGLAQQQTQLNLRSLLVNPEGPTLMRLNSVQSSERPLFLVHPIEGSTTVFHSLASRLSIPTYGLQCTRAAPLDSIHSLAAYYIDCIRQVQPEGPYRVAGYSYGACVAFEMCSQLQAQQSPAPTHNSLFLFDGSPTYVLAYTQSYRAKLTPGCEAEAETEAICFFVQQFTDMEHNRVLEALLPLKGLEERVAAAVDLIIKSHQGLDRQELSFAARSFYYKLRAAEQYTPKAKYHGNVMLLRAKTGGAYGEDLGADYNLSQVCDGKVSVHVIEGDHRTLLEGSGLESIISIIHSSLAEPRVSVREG
ADAM17 inh: ADAM17 inhibitors, primary screen, biochemical, QFRET | recombinant ADAM17, EDANS/DABCYL FRET peptide cleavage | inhibition, % at 6.95 µM | 370,000 tested, 0.83% active;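 active = inhibition above the mean of compounds lying between control limits plus 3 SD, set per campaign, cut at about 8.5% in these data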
Each line names hits and unclear results; the compound was inactive in the other large screens.

Cc1cccc(Nc2nnc(SCC(=O)c3ccc(O)cc3O)s2)c1	NR3A LBD binder 33
Cn1ncc2c(Nc3ccccc3Br)ncnc21	NR3A LBD binder 14
Cc1cc(=O)oc(C)c1C(=O)Nc1cccc2ccccc12	none
COc1ccc(-c2c(C#Cc3ccsc3)c3cc(-c4ccc5[nH]ccc5c4)ccc3n2C)cc1	NR3A LBD binder 11
Cc1cccc(N2C(S)=C(C#N)C(=O)NC23CCCCC3)c1	NR3A LBD binder 16
COc1ccc(CN(C2CC2)S(=O)(=O)c2ccccc2Br)cc1	NR3A LBD binder 12.7
CCOc1ccc(Nc2oc(-c3ccc(Cl)cc3)nc2C#N)cc1	none
S=C(NNc1ccnc2cc(Cl)ccc12)Nc1ccc(Cl)cc1Cl	NR3A LBD binder 14.5
CCN(CC)S(=O)(=O)c1cccc(C(=O)Nc2cc3oc4ccccc4c3cc2OC)c1	NR3A LBD binder 22.0
O=C(CC1S/C(=N\S(=O)(=O)c2ccccc2)N(c2ccccc2)C1=O)Nc1ccc(F)cc1 (configuration not stated)	NR3A LBD binder 10.1
Cc1cc(Cl)ccc1OCC(=O)Nc1ccccc1NS(=O)(=O)c1cccs1	NR3A LBD binder 14.3
O=C(Cn1nnc(-c2ccccc2)n1)N/N=C/c1cc([N+](=O)[O-])ccc1O	none
O=C(Cn1cnc([N+](=O)[O-])n1)N/N=C/c1ccccc1O	none
COc1cccc(NC(=O)C2CCCN2C(=O)Nc2cccc3c2OCO3)c1 (configuration not stated)	none (no result: NR3A LBD binder, FAS TE block)
Cc1cc(Br)c2nc(-c3cccc(Br)c3)c(Cc3cccc(Cl)c3)n2c1	none (no result: NR3A LBD binder, FAS TE block)
C=CCn1c(SCC(=O)Nc2ccc(O)cc2)nc2sc(CC)cc2c1=O	NR3A LBD binder 33.5
C=CCN1C(=O)[C@H](CC(=O)NCCCOCCCC)[C@@]2(C(=O)OCC)CCCC=C12	none (no result: NR3A LBD binder, FAS TE block)
O=C(Nc1cccnc1)c1cc(F)c(F)cc1Cl	none
COc1ccc(/C=C/C(=O)NC(=S)NNC(=O)c2cccs2)cc1	none
CC(=O)c1ccc(NCC(=O)N2CCN(c3ccccc3)CC2)cc1	none
O=C(COc1ccccc1C(=O)NCc1ccccc1)Nc1ccc(I)cc1	none (no result: NR3A LBD binder, FAS TE block)
Cc1ccccc1OCc1nc(-c2ccc(Br)o2)no1	NR3A LBD binder 16
O=C(Nc1cccc([N+](=O)[O-])c1)c1ccc(-c2ccccc2)cc1	NR3A LBD binder 25
Cc1ccc(C(C)C)c(OCc2n[nH]c(=S)o2)c1	none
O=C(NCC1CCCO1)c1ccc2c(=O)n(Cc3ccc(Cl)cc3)c(=S)[nH]c2c1 (configuration not stated)	NR3A LBD binder 21.5
COC(=O)c1ccccc1NC(=O)COC(=O)/C=C/c1cccs1	NR3A LBD binder 11.0
Cc1cccc(S(=O)(=O)N(CC(=O)Nc2ccccc2C)Cc2ccco2)c1	NR3A LBD binder 11
COc1cc2c(cc1NC(=O)CN1C(=O)NC3(CCc4ccccc43)C1=O)oc1ccccc12 (configuration not stated)	FAS TE block 54.6
O=C(Nc1ccc([N+](=O)[O-])cc1)Nc1ccc(OC(F)F)c(Cl)c1	NR3A LBD binder 14.8
C/C(=N\NC(=O)Cc1c[nH]c2ccccc12)c1ccc2ccccc2c1	NR3A LBD binder 15
CN(C(=O)c1cccc(NC(=O)Cc2cccc(NC(=O)C3CCN(S(=O)(=O)c4cccc([N+](=O)[O-])c4)CC3)c2)c1)C1CC1	none
COc1cccc(N2CCN(C(=O)CCn3nnc4ccccc43)CC2)c1	none (no result: NR3A LBD binder, FAS TE block)
COC(=O)[C@]12C[C@H](CC(=O)NCC3CCCCC3)C(=O)N(Cc3cccc4ccccc34)C1=C[C@H](C(C)C)O[C@@H]2C1CC1	none (no result: NR3A LBD binder, FAS TE block)
Cc1cccc2c1-c1sc(C(=O)Nc3cccnc3)cc1CO2	NR3A LBD binder 18
